Laboratory results taken from PubChem BioAssay AID720697 (Broad Institute, 2013).
Results with a measured potency or affinity are listed apart. Inconclusive results are not listed. Unmarked numbers belong to inactive results. The source made the active and inactive calls.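 The calls were made as follows: active = signal loss with fitted half-maximal concentration at or below twice the top valid tested dose in every test run; inconclusive = runs disagree, flat 30 to 70% signal loss, or poor fit; inactive = all runs flat, opposite direction, or potency beyond limit.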

Assay: general mammalian cell viability loss – inhibitor set, cherry-pick, set 2, cytotoxicity control for miR-122 modulator project, dose response (AID 720697);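 also: 0% = median of neutral control wells and -100% = MG132 positive control wells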
Conditions: HEK293T viability, CellTiter-Glo luminescence, 48 h; series mostly up to 26 µM

Structure (SMILES) | outcome | activity change, negative = cytotoxicity
C/C=C/c1ccc([C@@H]2[C@@H](CO)N(C(=O)Cc3cccnc3)[C@H]2CNC(C)=O)cc1 | inactive | 
COCC(=O)N(C[C@@H]1[C@@H](c2ccccc2)[C@H](CO)N1C(=O)NC(C)C)C(C)C | inactive | 
CNC[C@H]1Oc2cc(C#CC3CCCC3)ccc2S(=O)(=O)N([C@H](C)CO)C[C@H]1C | inactive | 
COc1ccc(OC)c(Nc2cc(C)nc3ccc(C)cc23)c1 |  | -30% [at 6 µM]
COc1cccc(C(=O)Nc2ccc3c(c2)C(=O)N(C)[C@H]2CC[C@H](CC(=O)NCc4ccc(F)cc4)O[C@H]2CO3)c1 | inactive | 
COCC(=O)N(C)C[C@H]1Oc2cc(-c3ccc(C#N)cc3)ccc2S(=O)(=O)N([C@H](C)CO)C[C@H]1C | inactive | 
CN(C)CCNc1ncnc2c1sc1nc(N3CCOCC3)c3c(c12)CC(C)(C)SC3 | inactive | 
COc1ccc(N2CCN(C(=O)CSc3nnc(CNc4ccccc4)o3)CC2)cc1 | inactive | 
COCC(=O)N(C)C[C@H]1Oc2cc(C#Cc3cccnc3)ccc2S(=O)(=O)N([C@@H](C)CO)C[C@@H]1C | inactive | 
COC(=O)C[C@@H]1CC[C@@H]2[C@@H](COc3ccc(NS(=O)(=O)c4ccccc4F)cc3C(=O)N2C)O1 | inactive | 
COC(=O)C[C@H]1CC[C@H]2[C@@H](COc3ccc(NC(=O)Nc4c(C)noc4C)cc3C(=O)N2C)O1 | inactive | 
CNC(=O)C[C@@H]1CC[C@@H]2[C@@H](COc3ccc(NC(=O)c4cccc(OC)c4)cc3C(=O)N2C)O1 | inactive | 
Cc1nnc(NC(=O)CSc2nc(C(C)C)nc3sc(C)c(C)c23)s1 | inactive | 
COc1ccc(CCNC(=O)c2c(C)cc(=O)oc2C)cc1OC | inactive | 
Cc1cnc(NC(=O)c2cc3c(C)nn(-c4ccccc4)c3s2)s1 | inactive | 
CCCC(=O)Nc1ccc2c(c1)C(=O)N(C)[C@@H]1CC[C@H](CC(=O)NCCOC)O[C@H]1CO2 | inactive | 
Nc1ccc(Oc2ccc(Br)cc2)cc1 | inactive | 
COc1cc(-c2nnc(-c3ccco3)o2)ccc1OCc1ccccc1 | inactive | 
C/C=C/c1ccc2c(c1)O[C@H](CN(C)C(=O)NCCC)[C@H](C)CN([C@@H](C)CO)S2(=O)=O | inactive | 
COc1cccc(COc2cc3ccccc3nc2C)c1 | inactive | 

Structure (SMILES) | outcome | activity change, negative = cytotoxicity
CN1C(=O)c2cc(NC(=O)Cc3ccccc3)ccc2OC[C@H]2O[C@@H](CC(=O)NC3CCC3)CC[C@H]21 | inactive | 
O=C(c1cccnc1)N1C[C@H]2[C@@H](c3ccccc31)[C@H](CO)N2C(=O)Nc1ccccc1Cl | inactive | 
O=C(c1ccccc1)N1C[C@H]2[C@@H](c3ccccc31)[C@@H](CO)N2C(=O)CN1CCOCC1 | inactive | 
CN1C(=O)c2cc(NC(=O)c3cccc(F)c3)ccc2OC[C@@H]2O[C@@H](CC(=O)Nc3ccccc3)CC[C@@H]21 | inactive | 
CC(C)NC(=O)N1[C@H](CO)[C@@H](c2ccccc2)[C@@H]1CNC(=O)CN(C)C | inactive | 
CCCN(C[C@@H]1N[C@@H](CO)[C@H]1c1ccc(-c2cccnc2)cc1)C(C)=O | inactive | 
COCC(=O)N(C[C@H]1[C@H](c2ccccc2)[C@@H](CO)N1C(=O)NC(C)C)C(C)C | inactive | 
C[C@H]1CCCCO[C@H](CN(C)Cc2ccc3c(c2)OCO3)[C@@H](C)CN([C@@H](C)CO)C(=O)c2cc(NC(=O)Nc3cccc4ccccc34)ccc2O1 | inactive | 
CN1C(=O)c2cc(NC(=O)Cc3ccccc3)ccc2OC[C@H]2O[C@@H](CC(=O)NCc3ccc(Cl)cc3)CC[C@@H]21 | inactive | 
CN1C(=O)c2cc(NC(=O)c3ccc4c(c3)OCO4)ccc2OC[C@H]2O[C@H](CC(=O)O)CC[C@@H]21 | inactive | 
COc1ccc(CN2CCN(Cc3cccn3-c3ncccn3)CC2CCO)c(C)c1C (centres undefined) | inactive | 
O=C(Nc1ccc(F)cc1)N1C[C@H]2[C@@H](c3ccccc31)[C@H](CO)N2C(=O)c1ccncc1 | inactive | 
CCC(=O)N1[C@@H](CO)[C@@H](c2ccccc2)[C@@H]1CN(C(C)C)S(C)(=O)=O | inactive | 
CNC(=O)C[C@H]1CC[C@@H]2[C@H](COc3ccc(NC(=O)c4ccccc4OC)cc3C(=O)N2C)O1 | inactive | 
C[C@@H]1CN([C@H](C)CO)S(=O)(=O)c2ccc(C3=CCCC3)cc2O[C@@H]1CN(C)C(=O)Cc1ccncc1 | inactive | 
COc1cccc(S(=O)(=O)N(C)C[C@@H]2Oc3cc(C4=CCCC4)ccc3S(=O)(=O)N([C@H](C)CO)C[C@@H]2C)c1 | inactive | 
O=C(CNCCC1=CCCCC1)Nc1ccccc1N1CCCCCC1 | inactive | 
CN1C(=O)c2cc(NC(=O)c3ccc(C(F)(F)F)cc3)ccc2OC[C@@H]2O[C@@H](CC(=O)NCc3ccc4c(c3)OCO4)CC[C@@H]21 | inactive | 
COc1ccc(N2CCc3c(C)nc4c(OC)cc(OC)cc4c32)c(OC)c1 | inactive | 
